TNAP act DEA: human TNAP activation, intermediate phosphate acceptor | 64,000 tested, under 10 active | activation factor at 20 µM | purified TNAP, CDP-star luminescence, 100 mM DEA, 30 min; stronger effect = higher value; scale: 0 levamisole-inhibited, 1 vehicle-only enzyme;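 active means activation factor of at least 2 at 20 µM, relative to controls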
Target sequence (P05186 whole entry, looked up): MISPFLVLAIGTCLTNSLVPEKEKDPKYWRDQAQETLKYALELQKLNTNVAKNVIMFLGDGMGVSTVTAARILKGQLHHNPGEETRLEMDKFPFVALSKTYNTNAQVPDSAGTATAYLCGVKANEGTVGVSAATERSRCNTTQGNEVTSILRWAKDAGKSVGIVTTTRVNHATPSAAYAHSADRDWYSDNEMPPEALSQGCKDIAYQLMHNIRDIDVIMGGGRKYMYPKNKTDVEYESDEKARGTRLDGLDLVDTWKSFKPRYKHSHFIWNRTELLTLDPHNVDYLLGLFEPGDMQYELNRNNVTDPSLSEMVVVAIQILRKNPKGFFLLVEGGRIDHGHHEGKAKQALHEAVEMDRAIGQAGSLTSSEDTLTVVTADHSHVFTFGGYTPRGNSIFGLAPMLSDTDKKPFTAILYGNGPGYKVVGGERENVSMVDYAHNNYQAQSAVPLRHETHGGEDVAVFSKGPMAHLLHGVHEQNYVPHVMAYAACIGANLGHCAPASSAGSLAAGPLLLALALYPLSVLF
BAP1 inh: human BAP1 deubiquitinase inhibition; actives 0.48% (n = 72,000); AID 436; Q92560; recombinant BAP1, Ub-AMC hydrolysis fluorescence kinetic; stronger effect = lower value; calls only at 20 µM;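 active means activity remaining at or below 50% of control, provided the compound also passes the data quality filters; inactive means the rest, including low values that fail the filters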
Her2 expr inh: Her2 kinase expression inhibition. P04626. SKBR-3 HER2 protein level, AlphaScreen, 18-24 h; stronger effect = lower value. HER2 level % of control, % at 10 µM. actives 0.69% (n = 65,000);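 active means HER2 level under 5% of the carrier-only control; inconclusive means no clear call, values can overlap the other calls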
SK-BR-3 tox 24h: SK-BR-3 proliferation inhibitors. SK-BR-3 viability, CellTiter-Glo ATP luminescence, 24 h; stronger effect = lower value. viability, % at 10 µM. actives 0.47% (n = 41,000). AID 847;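 active means viability at or below the median of all test compounds minus 3 SD, in both replicates if run twice, cut at about 45% in these data; inconclusive means duplicate replicates that disagree with each other; inactive means viability above that cutoff in every replicate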
Ec RNAP inh: Escherichia coli RNA polymerase inhibition; P0A8V2; E. coli RNA polymerase, fluorescence transcription assay; inhibition, %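 (tested at 10 µM)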; actives 0.2% (n = 62,000); AID 559; in the data active means inhibition above about 20%
Numbers stand for hits. Sampled rows, rich in hits. Any-hit rate of the full collection: about 1.4%.

`COC(=O)c1sc(-c2ccccc2)cc1NC(=O)c1ccc(S(=O)(=O)N2CCCCC2)cc1` gave BAP1 inh inactive.
COCCCN1C(=O)C(O)=C(C(C)=O)C1c1cccc(F)c1 (configuration not stated) was read as TNAP act DEA inactive, BAP1 inh inactive, Her2 expr inh -16, SK-BR-3 tox 24h inactive and Ec RNAP inh inactive.
`O=C(CN1CCC(c2nc3ccccc3s2)CC1)NCc1cccs1` gave TNAP act DEA inactive, BAP1 inh inactive, Her2 expr inh -13, SK-BR-3 tox 24h inactive and Ec RNAP inh inactive.
`Cc1nc(Cc2nnc(SCc3nc(N)nc(Nc4ccccc4C)n3)o2)cs1` gave TNAP act DEA inactive, Her2 expr inh inactive, SK-BR-3 tox 24h 36 and Ec RNAP inh inactive.
Screening O=C(NCc1cccs1)c1nc2c(nnn2Cc2ccccc2Cl)c(=O)[nH]1 returned TNAP act DEA inactive, BAP1 inh inactive, Her2 expr inh 0.0, SK-BR-3 tox 24h 22 and Ec RNAP inh inactive.
For CN1C(=O)C(C(=O)NC(C)(C)C)C2c3ccccc3OC13CCCCC23 (configuration not stated) the results were TNAP act DEA inactive, BAP1 inh inactive, Her2 expr inh -30, SK-BR-3 tox 24h inactive and Ec RNAP inh inactive.
Screening O=C1C(Cl)=C(Cl)C(=O)N1CCOCCN1C(=O)C(Cl)=C(Cl)C1=O returned BAP1 inh inactive.
CCOCCn1c(CN2CCCCC2)nc2c1c(=O)n(C)c(=O)n2C was read as TNAP act DEA inactive, BAP1 inh inactive, Her2 expr inh inactive and Ec RNAP inh inactive.
For CCOc1nc(OCC)nc(N2CCC(C)CC2)n1 the results were TNAP act DEA inactive, BAP1 inh inactive, Her2 expr inh inactive and Ec RNAP inh inactive.
CCCCCn1c(CN2CCCCC2CC)nc2c1c(=O)n(C)c(=O)n2C (configuration not stated) was read as TNAP act DEA inactive, BAP1 inh inactive, Her2 expr inh -17 and Ec RNAP inh inactive.
For O=C1/C(=N/n2cnnc2)c2ccccc2N1Cc1ccccc1 the results were TNAP act DEA inactive, BAP1 inh inactive, Her2 expr inh -16, SK-BR-3 tox 24h inactive and Ec RNAP inh inactive.
CSc1nsc(SC)c1C(=O)N1CCN(S(=O)(=O)c2ccc(C)cc2)C1C (configuration not stated) was read as TNAP act DEA inactive, BAP1 inh inactive, Her2 expr inh inactive, SK-BR-3 tox 24h 44 and Ec RNAP inh inactive.
Screening Cc1ccc(Oc2cc(C)nc(-c3ccccc3O)n2)cc1 returned TNAP act DEA inactive, BAP1 inh inactive, Her2 expr inh inactive, SK-BR-3 tox 24h inactive and Ec RNAP inh inactive.
O=C(NC(=O)N(c1ccc(Cl)cc1)S(=O)(=O)c1ccccc1)Nc1ccccc1Cl was read as BAP1 inh inactive.
Screening CCCCS(=O)(=O)/C=C\C=C/S(=O)(=O)CCCC returned TNAP act DEA inactive, Her2 expr inh -17, SK-BR-3 tox 24h 38 and Ec RNAP inh inactive.
`CC1CN(S(=O)(=O)c2ccc(C(=O)Nc3cccc(-c4nc5ccccc5[nH]4)c3)cc2)CC(C)O1` (configuration not stated) gave BAP1 inh inactive.
Screening COc1ccc(OC)c(C2C3=C(CCCC3=O)N(c3ccc([N+](=O)[O-])cc3)C(=N)/C2=C(/O)c2ccc(C)cc2)c1 (configuration not stated) returned BAP1 inh inactive.
`COc1ccc(CCNc2oc(COc3ccccc3F)nc2C#N)cc1` gave TNAP act DEA inactive, BAP1 inh inactive, Her2 expr inh -30, SK-BR-3 tox 24h inactive and Ec RNAP inh inactive.
Screening Clc1ccc(CSC2=NCCCN2)cc1Cl returned TNAP act DEA inactive, BAP1 inh inactive, Her2 expr inh -17 and Ec RNAP inh inactive.
O=C(CCCCn1c(=O)c2ccccc2n(CC(=O)Nc2ccc(F)cc2)c1=O)NCc1ccco1 was read as TNAP act DEA inactive, BAP1 inh inactive, Her2 expr inh inactive, SK-BR-3 tox 24h inactive and Ec RNAP inh inactive.
Screening CCc1cc2c(SCC(=O)c3cccs3)ncnc2s1 returned TNAP act DEA inactive, BAP1 inh inactive, Her2 expr inh inactive, SK-BR-3 tox 24h inactive and Ec RNAP inh 24.
CCOc1ccc(C(c2nnnn2Cc2ccccc2)N2CCN(C(=O)c3ccco3)CC2)cc1 (configuration not stated) was read as TNAP act DEA inactive, BAP1 inh inactive, Her2 expr inh inactive, SK-BR-3 tox 24h 41 and Ec RNAP inh inactive.
`O=C(NCc1cn2ccsc2n1)c1cccc(C(F)(F)F)c1` gave TNAP act DEA inactive, BAP1 inh inactive, Her2 expr inh inactive and Ec RNAP inh 22.
For c1ccc2c(c1)C(=Nn1cnnc1)c1ccccc1-2 the results were TNAP act DEA inactive, BAP1 inh inactive, Her2 expr inh inactive, SK-BR-3 tox 24h inactive and Ec RNAP inh inactive.
`COc1cccc(C(=O)NCc2cn3ccsc3n2)c1` gave TNAP act DEA inactive, BAP1 inh inactive, Her2 expr inh inactive and Ec RNAP inh inactive.
`COc1ccc(-c2oc3ncnc(NCCCN4CCOCC4)c3c2-c2ccc(OC)cc2)cc1` gave TNAP act DEA inactive, Her2 expr inh -2.9, SK-BR-3 tox 24h inactive and Ec RNAP inh inactive.
Cc1cc(C)n(-c2c(F)c(F)c(CN3CCOCC3)c(F)c2F)n1 was read as TNAP act DEA inactive, BAP1 inh inactive, Her2 expr inh -21, SK-BR-3 tox 24h inactive and Ec RNAP inh inactive.
`O=C(O)c1ccc(-c2nc(-c3ccccc3)c(-c3ccc(Cl)cc3)[nH]2)cc1` gave BAP1 inh inactive.
CCOC(=O)c1cccc(C(=O)Nc2ccccc2[N+](=O)[O-])n1 was read as BAP1 inh inactive.
`O=C(O)c1cccc(N2C(=O)C3C(C2=O)C2C=CC3C23CC3)c1` (configuration not stated) gave BAP1 inh inactive.
CCOC(=O)c1c(C)[nH]c(C(=O)OC/C(O)=C(\C#N)c2nc3ccccc3[nH]2)c1C was read as TNAP act DEA inactive, BAP1 inh inactive, Her2 expr inh -3.7 and Ec RNAP inh inactive.
`COc1ccc(OC)c(S(=O)(=O)Nc2ccc(O)c3ccccc23)c1` gave TNAP act DEA inactive, BAP1 inh inactive, Her2 expr inh 1.2 and Ec RNAP inh 28.
For CCC(=O)N1CCN(c2ccc(NC(=O)c3cc4ccccc4o3)cc2Cl)CC1 the results were TNAP act DEA inactive, BAP1 inh inactive, Her2 expr inh inactive, SK-BR-3 tox 24h inactive and Ec RNAP inh inactive.
For COc1ccccc1C(=O)N1CCN(c2cccc(Cl)c2)CC1 the results were TNAP act DEA inactive, Her2 expr inh inactive, SK-BR-3 tox 24h 40 and Ec RNAP inh inactive.
`COc1cc2c(C(=O)NCc3ccc4c(c3)OCO4)cn(CC(C)C)c(=O)c2cc1OC` gave TNAP act DEA inactive, BAP1 inh inactive, Her2 expr inh inactive, SK-BR-3 tox 24h 25 and Ec RNAP inh inactive.

Source: PubChem BioAssay (several laboratories)
